Screening data from PubChem.
Tgondii IFNg = T. gondii growth inhibition with IFN-gamma, primary screen, cell-based. Toxoplasma gondii growth in IFN-gamma-treated host cells; stronger effect = lower value. activity change, negative = inhibition, % (test concentration not listed). 3.8% of 69,000 active; in the data active means activity change below about -70%, passing the limit was not always enough;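 further: host cells are HeLa cells infected with Toxoplasma gondii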
* marks the source's active call; other numbers are inactive results; ! = not active in a repeat. Only a selection was taken, and hits are over-represented in it overall.

What do the screens show for `NC(=O)c1cc(-c2ccccc2)sc1NC(=O)c1cccs1`?
Tgondii IFNg: -83*

Results for CCN1CCC2(CN(S(C)(=O)=O)CC23CCN(CC2CC2)CC3)C1=O (stereo unspecified) ?
Tgondii IFNg: -62

Results for C[C@]12CC[C@@H]3c4ccc(O)cc4CC[C@H]3[C@@H]1CCC2=O ?
Tgondii IFNg: -77*!

How did Fc1ccccc1OC[C@@H]1CO[C@@H]2CN(c3cnccn3)C[C@@H]12 do in these assays?
Tgondii IFNg: 11

Results for CN(CC1COCCO1)c1nccc(N2CCC(O)CC2)n1 (stereo unspecified) ?
Tgondii IFNg: 6

Results for NC(=O)N/N=C/c1ccc(Oc2ccc(F)cc2)cc1 ?
Tgondii IFNg: 19

Results for FC(F)(F)c1ccnc(NCCNc2ncccc2C(F)(F)F)n1 ?
Tgondii IFNg: 49

Results for CC(C)CN1C[C@@H]2CCN(C(=O)c3ccnnc3)CC[C@H]2S1(=O)=O ?
Tgondii IFNg: 2

How did Cc1oc(-c2ccc(NC(=O)Cc3cccc(F)c3)cc2)nc1Cn1cccn1 do in these assays?
Tgondii IFNg: -87*

What do the screens show for `CC(C)C(C)NC(=O)c1ncn2c1CN(CC1CC1)S(=O)(=O)c1ccccc1-2` (stereo unspecified)?
Tgondii IFNg: -13

What do the screens show for `CCNC(=O)c1cccc(-c2cc(N)nc3[nH]ccc23)c1`?
Tgondii IFNg: 22

Results for Cc1ccc(NC(=O)c2ccc3ccc(N4CCN(C)CC4)n3c2)cc1C ?
Tgondii IFNg: -73*

How did COc1ccc(-c2nc3c(s2)CN(C(=O)Nc2cc(C)ccc2OC)CC3)cc1 do in these assays?
Tgondii IFNg: -41

What do the screens show for `Cc1ccc(C(=O)Nc2ccc(CN3CCN(C)CC3)c(C(F)(F)F)c2)cc1C#Cc1cnc2cccnn12`?
Tgondii IFNg: -79*

Results for Cc1cccc(-c2ccc3nc(C4CCN(CC5CC5)CC4)nn3c2)c1 ?
Tgondii IFNg: -51

Results for CCS(=O)(=O)N1CC[C@H]2C[C@H](c3nc(C)no3)O[C@H]2C1 ?
Tgondii IFNg: -8

Results for CC1CCCCN1CCNC(=O)c1nc(-c2ccc(Cl)cc2)n2c1CCCCC2 (stereo unspecified) ?
Tgondii IFNg: 6

How did CC(C)C(=O)N1CC2CCC(C1)C2C(=O)Nc1cccc(F)c1 (stereo unspecified) do in these assays?
Tgondii IFNg: 378

Results for CN(C)c1cc(Nc2ccccc2)c2c(=O)n(C)c(=O)n(C)c2n1 ?
Tgondii IFNg: -84*

Results for O=C(N[C@@H](CO)[C@H](O)c1ccc([N+](=O)[O-])cc1)C(Cl)Cl ?
Tgondii IFNg: -8

How did COc1ccccc1-c1ccc2c(c1)[C@H]1[C@H](CCN1Cc1ccccc1F)[C@@H](CO)N2 do in these assays?
Tgondii IFNg: -56

Results for CSc1ccc(C2c3[nH]c4ccccc4c3CCN2C(=O)c2cccc(Cl)c2)cc1 (stereo unspecified) ?
Tgondii IFNg: -18

What do the screens show for `CC(C)CCN1C2(CCN(C(=O)Cc3cccnc3)C2)c2ccccc2S1(=O)=O` (stereo unspecified)?
Tgondii IFNg: -8

What do the screens show for `CCS(=O)(=O)N1CCN(c2cc(CN)nc(C)n2)CC1`?
Tgondii IFNg: 1

How did O=C(OCCSCCS(=O)(=O)c1ccc(Cl)cc1)c1ccccc1Cl do in these assays?
Tgondii IFNg: -13

Results for Cc1cc(C)n(C2CCN(C(=O)c3cccc(CC4CCNCC4)c3)C2)n1 (stereo unspecified) ?
Tgondii IFNg: -2

What do the screens show for `COc1ccc2c(c1)OC1(CC3CCC1CC3C(=O)NCCc1ccccc1)NC2=O` (stereo unspecified)?
Tgondii IFNg: 13

How did Cc1ccc(C(=O)Nc2ccc3c(c2)CCC(=O)N3CC(C)C)c(C)c1 do in these assays?
Tgondii IFNg: -65

Results for Cn1ncc(C(=O)Sc2ccc(Cl)cc2)c1-n1cccc1 ?
Tgondii IFNg: -94*

How did O=C1N(Cc2ccccn2)C(=O)C2(CCN(Cc3ccc4c(c3)OCO4)CC2)N1CCc1ccccc1 do in these assays?
Tgondii IFNg: 1

Results for CC(=O)NCC(=O)N1[C@@H]2CC[C@H]1c1ccc(Nc3ncc(C(F)(F)F)c(NC4CCC4)n3)cc12 ?
Tgondii IFNg: -74*

What do the screens show for `CC(=O)N1CCC(C(=O)N2CCc3cc(-c4csc(C5CC5)n4)ccc32)CC1`?
Tgondii IFNg: 45

Results for CC(C)(C)c1ccc(NC(=S)NCCc2ccncc2)cc1 ?
Tgondii IFNg: -12

What do the screens show for `CC(C)CC(=O)Nc1ccc2c(c1)CCC(=O)N2CC(C)C`?
Tgondii IFNg: -15

How did CCOC(=O)c1cc(C)nc2c1c(=O)n(Cc1nc(-c3ccc(OC)cc3)oc1C)c(=O)n2C do in these assays?
Tgondii IFNg: -24

Results for COc1cccc(-c2nc(Cn3nnc(C(=O)Nc4cccc(Cl)c4C)c3C)c(C)o2)c1OC ?
Tgondii IFNg: -16

What do the screens show for `COCc1ccc(C(=O)N2CCN3C(=O)CCC32C)o1` (stereo unspecified)?
Tgondii IFNg: 13
